The inhibition is the relative decrease from the control value, in per cent.

Molecules are shown by their SMILES.

Experimental findings from ChEMBL document CHEMBL1961873, “Compounds: GSK PKIS; Assays: Nanosyn kinase panel” (2012) are described below.

The target of assay [1] is High affinity nerve growth factor receptor (Homo sapiens) (UniProt P04629). Conditions: at 1 µM.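 Further: each value is the mean percent inhibition of TRKA.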
The target of assay [2] is BDNF/NT-3 growth factors receptor (Homo sapiens) (UniProt Q16620). Conditions: at 0.1 µM.
Assay [3] has the same target. The conditions noted are these: at 1 µM.
The target of assay [4] is NT-3 growth factor receptor (Homo sapiens) (UniProt Q16288). Conditions: at 0.1 µM.
The target is the same in assay [5]. The conditions noted are these: at 1 µM.
In assay [6] the target is T1, Tyrosine-protein kinase TXK (Homo sapiens) (UniProt P42681).
T1 sequence (whole entry): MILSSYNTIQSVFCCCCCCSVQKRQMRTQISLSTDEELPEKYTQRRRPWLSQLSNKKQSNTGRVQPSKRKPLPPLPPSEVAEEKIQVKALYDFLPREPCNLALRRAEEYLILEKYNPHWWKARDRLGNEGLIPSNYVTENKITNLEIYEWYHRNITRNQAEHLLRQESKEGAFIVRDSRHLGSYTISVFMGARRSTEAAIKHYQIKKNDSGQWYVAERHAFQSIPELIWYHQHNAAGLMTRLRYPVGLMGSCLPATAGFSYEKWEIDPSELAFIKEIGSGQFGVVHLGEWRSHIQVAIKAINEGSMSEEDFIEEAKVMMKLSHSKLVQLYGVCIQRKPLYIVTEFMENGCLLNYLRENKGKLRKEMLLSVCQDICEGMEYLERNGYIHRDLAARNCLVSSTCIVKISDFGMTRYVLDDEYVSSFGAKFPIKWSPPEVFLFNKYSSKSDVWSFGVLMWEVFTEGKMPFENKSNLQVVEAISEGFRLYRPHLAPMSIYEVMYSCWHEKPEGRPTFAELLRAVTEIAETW
The conditions noted are these: at 0.1 µM.

Assay [7] deals with T1, Tyrosine-protein kinase TXK (Homo sapiens). Conditions: at 1 µM.
Assay [8] concerns the target Non-receptor tyrosine-protein kinase TYK2 (Homo sapiens) (UniProt P29597). The conditions noted are these: at 0.1 µM.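 Further: each value is a mean of the inhibition readings.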
Assay [9] concerns the target T2, Dual specificity protein kinase TTK (Homo sapiens) (UniProt P33981).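 Further: reported figures are mean TTK inhibition at 1 µM.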
T2 sequence (whole entry): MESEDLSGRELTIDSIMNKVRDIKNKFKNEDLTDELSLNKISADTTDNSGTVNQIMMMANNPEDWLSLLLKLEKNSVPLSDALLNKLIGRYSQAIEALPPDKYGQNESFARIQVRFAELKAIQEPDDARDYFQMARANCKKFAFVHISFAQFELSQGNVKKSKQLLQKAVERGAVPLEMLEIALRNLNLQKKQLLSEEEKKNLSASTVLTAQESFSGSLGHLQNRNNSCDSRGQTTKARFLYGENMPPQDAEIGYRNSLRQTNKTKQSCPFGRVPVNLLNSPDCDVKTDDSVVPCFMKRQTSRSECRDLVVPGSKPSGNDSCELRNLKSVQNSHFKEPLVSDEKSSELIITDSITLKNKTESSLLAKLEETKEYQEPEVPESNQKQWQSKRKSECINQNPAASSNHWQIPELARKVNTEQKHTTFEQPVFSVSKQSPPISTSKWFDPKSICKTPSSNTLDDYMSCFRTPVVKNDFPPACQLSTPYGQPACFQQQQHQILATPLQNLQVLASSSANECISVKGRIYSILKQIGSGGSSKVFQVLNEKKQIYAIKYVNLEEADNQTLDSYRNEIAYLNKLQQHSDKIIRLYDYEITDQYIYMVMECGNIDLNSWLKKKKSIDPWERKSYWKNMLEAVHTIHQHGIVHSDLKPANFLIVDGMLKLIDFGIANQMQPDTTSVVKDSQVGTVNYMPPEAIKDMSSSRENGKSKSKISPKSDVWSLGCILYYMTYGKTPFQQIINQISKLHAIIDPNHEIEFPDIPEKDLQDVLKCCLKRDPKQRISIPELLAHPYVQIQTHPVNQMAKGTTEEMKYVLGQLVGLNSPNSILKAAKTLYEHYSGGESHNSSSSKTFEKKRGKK
Conditions: at 1 µM.

The target of assay [10] is T3, Aurora kinase A (Homo sapiens) (UniProt O14965).
T3 sequence (whole entry): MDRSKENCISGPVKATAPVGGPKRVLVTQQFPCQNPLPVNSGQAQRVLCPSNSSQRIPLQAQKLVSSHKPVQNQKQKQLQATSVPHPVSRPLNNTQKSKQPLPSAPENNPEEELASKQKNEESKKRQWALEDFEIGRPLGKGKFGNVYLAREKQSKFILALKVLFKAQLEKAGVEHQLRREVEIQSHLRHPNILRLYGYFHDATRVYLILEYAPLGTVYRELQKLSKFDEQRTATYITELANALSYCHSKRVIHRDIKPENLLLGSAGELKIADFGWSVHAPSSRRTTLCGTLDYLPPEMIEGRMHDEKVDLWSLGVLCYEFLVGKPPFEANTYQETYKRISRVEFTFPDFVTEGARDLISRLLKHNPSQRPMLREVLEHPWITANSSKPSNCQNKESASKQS
Conditions: at 0.1 µM.

Assay [11] has as its target T3, Aurora kinase A (Homo sapiens). Conditions: at 1 µM.
Assay [12] deals with Aurora kinase B (Homo sapiens) (UniProt Q96GD4). Conditions: at 0.1 µM.
Assay [13] has the same target. The conditions noted are these: at 1 µM.
For assay [14], the target named is T4, Aurora kinase C (Homo sapiens) (UniProt Q9UQB9).
T4 sequence (whole entry): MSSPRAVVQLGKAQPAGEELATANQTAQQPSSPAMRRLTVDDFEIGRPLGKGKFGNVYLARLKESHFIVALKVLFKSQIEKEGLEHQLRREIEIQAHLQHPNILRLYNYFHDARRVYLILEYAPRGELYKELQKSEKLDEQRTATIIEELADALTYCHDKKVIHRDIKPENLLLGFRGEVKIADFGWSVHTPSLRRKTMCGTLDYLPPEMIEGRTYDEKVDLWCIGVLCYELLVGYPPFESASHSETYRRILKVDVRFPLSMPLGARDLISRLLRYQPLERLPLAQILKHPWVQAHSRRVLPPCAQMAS
Conditions: at 0.1 µM.

The target of assay [15] is T4, Aurora kinase C (Homo sapiens). The conditions noted are these: at 1 µM.
The target in assay [16] is Serine/threonine-protein kinase 10 (Homo sapiens) (UniProt O94804). The conditions noted are these: at 0.1 µM.
For assay [17] the target is unchanged. Conditions: at 1 µM.
The target in assay [18] is T5, Mitogen-activated protein kinase kinase kinase kinase 2 (Homo sapiens) (UniProt Q12851).
T5 sequence (whole entry): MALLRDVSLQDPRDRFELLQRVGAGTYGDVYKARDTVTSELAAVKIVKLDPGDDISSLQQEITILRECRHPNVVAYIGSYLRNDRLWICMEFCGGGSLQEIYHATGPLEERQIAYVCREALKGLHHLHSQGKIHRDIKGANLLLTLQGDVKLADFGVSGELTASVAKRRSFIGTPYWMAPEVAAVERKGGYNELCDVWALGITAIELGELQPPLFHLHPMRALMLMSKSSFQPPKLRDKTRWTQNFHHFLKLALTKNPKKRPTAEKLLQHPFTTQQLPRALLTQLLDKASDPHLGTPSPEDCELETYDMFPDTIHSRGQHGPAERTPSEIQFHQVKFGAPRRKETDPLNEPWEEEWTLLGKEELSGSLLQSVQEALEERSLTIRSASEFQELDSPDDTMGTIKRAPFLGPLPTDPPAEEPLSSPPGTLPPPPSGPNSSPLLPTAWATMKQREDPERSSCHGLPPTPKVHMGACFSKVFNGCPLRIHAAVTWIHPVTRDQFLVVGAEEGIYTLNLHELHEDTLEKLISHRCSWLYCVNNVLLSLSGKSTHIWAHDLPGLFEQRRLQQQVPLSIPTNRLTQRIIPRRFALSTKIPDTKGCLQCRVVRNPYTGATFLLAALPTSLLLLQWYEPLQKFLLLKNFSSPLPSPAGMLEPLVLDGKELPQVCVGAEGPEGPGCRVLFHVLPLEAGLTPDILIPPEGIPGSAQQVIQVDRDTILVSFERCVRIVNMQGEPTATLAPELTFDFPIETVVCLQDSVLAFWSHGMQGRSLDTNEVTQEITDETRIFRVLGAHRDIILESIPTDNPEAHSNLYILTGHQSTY
Conditions: at 0.1 µM.

For assay [19], the target named is T5, Mitogen-activated protein kinase kinase kinase kinase 2 (Homo sapiens). Conditions: at 1 µM.
Assay [20] addresses Mitogen-activated protein kinase kinase kinase kinase 4 (Homo sapiens) (UniProt O95819). The conditions noted are these: at 0.1 µM.

Mitogen-activated protein kinase kinase kinase kinase 4 (Homo sapiens), sequence (O95819 2-1239 limits assumed): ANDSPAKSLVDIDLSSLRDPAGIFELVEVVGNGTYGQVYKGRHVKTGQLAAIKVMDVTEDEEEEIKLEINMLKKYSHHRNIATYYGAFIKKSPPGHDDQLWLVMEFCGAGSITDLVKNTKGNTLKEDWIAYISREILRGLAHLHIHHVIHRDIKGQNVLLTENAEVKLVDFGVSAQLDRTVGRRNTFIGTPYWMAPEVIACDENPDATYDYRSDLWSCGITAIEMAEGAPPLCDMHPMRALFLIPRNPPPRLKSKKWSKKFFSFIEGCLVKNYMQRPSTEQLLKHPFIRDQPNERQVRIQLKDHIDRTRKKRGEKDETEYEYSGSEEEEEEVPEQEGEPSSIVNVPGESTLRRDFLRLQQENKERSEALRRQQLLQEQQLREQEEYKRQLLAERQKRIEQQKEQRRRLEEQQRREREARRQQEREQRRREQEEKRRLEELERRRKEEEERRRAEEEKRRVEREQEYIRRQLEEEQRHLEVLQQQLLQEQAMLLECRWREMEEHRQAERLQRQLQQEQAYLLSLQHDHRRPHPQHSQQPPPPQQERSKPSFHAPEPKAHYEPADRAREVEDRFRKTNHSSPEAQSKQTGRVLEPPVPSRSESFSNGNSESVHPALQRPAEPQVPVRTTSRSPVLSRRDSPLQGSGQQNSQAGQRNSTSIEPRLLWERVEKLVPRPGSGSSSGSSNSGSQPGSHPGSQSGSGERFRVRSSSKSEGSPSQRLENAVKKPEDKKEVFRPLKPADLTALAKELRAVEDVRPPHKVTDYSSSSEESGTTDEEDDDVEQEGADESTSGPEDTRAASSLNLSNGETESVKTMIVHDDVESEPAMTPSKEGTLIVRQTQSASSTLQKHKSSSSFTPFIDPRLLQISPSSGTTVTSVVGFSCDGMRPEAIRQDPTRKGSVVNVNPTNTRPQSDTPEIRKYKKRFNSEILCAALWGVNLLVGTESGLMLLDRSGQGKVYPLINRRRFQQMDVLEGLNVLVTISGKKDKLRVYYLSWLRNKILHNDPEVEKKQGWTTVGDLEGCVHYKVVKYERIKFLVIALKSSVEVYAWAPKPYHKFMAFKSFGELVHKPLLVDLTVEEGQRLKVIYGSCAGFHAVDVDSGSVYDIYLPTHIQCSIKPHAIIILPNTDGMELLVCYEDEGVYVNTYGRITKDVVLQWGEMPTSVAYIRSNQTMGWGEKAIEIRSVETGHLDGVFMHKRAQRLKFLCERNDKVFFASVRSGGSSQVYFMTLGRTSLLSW
BDNF/NT-3 growth factors receptor (Homo sapiens), sequence (Q16620 32-822 limits assumed): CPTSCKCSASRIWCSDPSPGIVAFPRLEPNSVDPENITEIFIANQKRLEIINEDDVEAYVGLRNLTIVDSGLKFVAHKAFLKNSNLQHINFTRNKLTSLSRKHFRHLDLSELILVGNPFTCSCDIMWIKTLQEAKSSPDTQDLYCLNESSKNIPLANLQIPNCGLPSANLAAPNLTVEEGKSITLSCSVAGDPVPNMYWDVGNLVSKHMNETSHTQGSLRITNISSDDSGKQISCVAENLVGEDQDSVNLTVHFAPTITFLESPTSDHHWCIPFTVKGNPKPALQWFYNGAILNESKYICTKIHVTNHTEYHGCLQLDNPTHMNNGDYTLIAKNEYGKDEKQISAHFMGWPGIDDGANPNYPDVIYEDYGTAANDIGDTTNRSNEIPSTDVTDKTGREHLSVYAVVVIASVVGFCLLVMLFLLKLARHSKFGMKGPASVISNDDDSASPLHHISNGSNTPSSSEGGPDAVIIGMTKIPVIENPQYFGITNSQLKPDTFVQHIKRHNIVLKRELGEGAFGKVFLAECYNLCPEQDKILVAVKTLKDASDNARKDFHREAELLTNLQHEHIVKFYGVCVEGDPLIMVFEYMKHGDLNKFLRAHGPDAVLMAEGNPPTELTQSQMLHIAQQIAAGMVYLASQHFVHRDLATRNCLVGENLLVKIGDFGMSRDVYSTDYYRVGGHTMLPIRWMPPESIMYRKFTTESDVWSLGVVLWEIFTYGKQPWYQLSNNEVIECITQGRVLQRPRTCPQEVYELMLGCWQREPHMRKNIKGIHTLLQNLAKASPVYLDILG
Serine/threonine-protein kinase 10 (Homo sapiens), sequence (O94804 whole entry, looked up): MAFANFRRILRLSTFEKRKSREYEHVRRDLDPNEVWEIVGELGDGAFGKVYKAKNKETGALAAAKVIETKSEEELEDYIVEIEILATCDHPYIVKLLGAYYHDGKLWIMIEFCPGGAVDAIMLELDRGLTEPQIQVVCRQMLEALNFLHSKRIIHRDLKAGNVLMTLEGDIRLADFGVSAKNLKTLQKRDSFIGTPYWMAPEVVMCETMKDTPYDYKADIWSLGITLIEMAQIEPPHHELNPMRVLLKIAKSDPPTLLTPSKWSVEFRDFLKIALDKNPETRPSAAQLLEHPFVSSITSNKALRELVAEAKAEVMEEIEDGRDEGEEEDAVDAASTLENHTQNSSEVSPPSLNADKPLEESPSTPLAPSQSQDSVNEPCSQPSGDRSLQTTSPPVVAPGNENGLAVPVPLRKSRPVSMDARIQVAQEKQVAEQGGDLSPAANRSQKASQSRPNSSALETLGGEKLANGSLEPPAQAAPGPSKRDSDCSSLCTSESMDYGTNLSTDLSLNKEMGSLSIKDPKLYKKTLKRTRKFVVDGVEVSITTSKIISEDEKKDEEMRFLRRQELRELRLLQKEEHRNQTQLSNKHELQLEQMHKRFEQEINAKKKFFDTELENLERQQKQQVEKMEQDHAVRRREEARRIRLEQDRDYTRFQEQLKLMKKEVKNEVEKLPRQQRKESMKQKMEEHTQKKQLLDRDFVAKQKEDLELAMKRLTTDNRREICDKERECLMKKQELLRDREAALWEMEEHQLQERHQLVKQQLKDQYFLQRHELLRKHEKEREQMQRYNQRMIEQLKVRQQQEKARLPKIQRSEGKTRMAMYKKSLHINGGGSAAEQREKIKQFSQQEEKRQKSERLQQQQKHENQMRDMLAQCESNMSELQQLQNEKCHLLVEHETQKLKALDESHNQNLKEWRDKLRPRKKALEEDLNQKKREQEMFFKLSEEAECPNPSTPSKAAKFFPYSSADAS
High affinity nerve growth factor receptor (Homo sapiens), sequence (P04629 33-796 limits assumed): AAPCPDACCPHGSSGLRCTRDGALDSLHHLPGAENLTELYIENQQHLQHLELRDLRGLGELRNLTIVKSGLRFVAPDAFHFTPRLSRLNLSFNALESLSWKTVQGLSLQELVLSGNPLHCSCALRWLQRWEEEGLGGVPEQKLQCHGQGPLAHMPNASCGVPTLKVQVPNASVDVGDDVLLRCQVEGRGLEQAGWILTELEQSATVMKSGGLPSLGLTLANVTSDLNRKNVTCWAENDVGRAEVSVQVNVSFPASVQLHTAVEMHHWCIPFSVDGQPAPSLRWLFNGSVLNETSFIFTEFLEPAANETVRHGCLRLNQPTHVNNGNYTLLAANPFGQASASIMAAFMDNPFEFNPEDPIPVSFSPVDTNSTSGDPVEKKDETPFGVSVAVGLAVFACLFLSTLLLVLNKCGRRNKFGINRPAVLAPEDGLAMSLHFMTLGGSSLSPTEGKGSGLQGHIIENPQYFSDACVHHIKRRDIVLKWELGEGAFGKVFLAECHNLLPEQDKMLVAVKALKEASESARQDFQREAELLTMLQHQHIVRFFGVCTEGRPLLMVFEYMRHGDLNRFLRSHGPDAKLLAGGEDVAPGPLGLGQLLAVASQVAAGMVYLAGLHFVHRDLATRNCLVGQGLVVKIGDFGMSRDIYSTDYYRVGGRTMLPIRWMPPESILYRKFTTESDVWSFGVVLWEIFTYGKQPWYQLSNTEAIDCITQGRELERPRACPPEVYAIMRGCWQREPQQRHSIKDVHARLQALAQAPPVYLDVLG
Non-receptor tyrosine-protein kinase TYK2 (Homo sapiens), sequence (P29597 whole entry): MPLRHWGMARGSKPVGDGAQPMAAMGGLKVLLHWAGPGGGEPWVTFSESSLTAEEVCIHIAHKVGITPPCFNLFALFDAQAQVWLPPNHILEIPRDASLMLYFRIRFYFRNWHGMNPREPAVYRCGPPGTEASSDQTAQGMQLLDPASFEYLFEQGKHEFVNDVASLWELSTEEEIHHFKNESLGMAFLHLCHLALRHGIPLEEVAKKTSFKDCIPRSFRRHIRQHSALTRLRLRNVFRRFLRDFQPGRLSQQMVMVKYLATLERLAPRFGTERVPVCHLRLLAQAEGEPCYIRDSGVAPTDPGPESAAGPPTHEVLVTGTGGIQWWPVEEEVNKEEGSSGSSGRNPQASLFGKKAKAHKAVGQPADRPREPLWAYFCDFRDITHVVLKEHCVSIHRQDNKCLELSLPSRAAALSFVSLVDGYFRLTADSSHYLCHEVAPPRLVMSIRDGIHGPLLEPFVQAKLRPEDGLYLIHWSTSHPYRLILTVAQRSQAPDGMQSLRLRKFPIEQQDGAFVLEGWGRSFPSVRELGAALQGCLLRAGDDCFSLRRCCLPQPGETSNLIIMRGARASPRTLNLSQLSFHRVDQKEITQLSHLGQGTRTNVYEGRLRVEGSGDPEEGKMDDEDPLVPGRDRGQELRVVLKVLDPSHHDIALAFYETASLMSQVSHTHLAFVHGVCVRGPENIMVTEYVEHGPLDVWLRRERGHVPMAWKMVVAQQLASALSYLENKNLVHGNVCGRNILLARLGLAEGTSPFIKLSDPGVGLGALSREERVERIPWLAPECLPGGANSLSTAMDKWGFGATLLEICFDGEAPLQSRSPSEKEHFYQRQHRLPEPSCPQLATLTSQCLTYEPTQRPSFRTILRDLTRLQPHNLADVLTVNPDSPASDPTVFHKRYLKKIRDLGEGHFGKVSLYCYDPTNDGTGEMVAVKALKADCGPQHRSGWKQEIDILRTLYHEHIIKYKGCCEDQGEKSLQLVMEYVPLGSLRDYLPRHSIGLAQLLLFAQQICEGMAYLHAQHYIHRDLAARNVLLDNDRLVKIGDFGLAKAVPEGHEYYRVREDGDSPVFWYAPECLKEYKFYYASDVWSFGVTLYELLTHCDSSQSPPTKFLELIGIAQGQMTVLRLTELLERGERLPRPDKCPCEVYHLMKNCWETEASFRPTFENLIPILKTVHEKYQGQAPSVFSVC

Consider `COc1cc2c(cc1Nc1nc(Nc3ccsc3C(N)=O)c3cc[nH]c3n1)N(C(=O)CN(C)C)CCC2(C)C`, for which the inhibition is 13.6% in assay [1]; 3.72% in [2]; 11.4% in assay [3]; 4.08% in assay [4]; 11.6% in assay [5]; 2.02% in [6]. In addition, the inhibition in assay [7] is 4.22%; in [8] it was -4.11%; in [9], 49.6%; in [10], 3.59%; in assay [11] it was 13.2%; in assay [12], 6.17%. Further, the inhibition in [13] is 11.7%; in assay [14] it was 4.7%; in [15], 13.7%; in assay [16], 6.3%; in assay [17], 17.3%; in assay [18], 4.1%. In addition, the inhibition in [19] came to 22.6%; in [20], 12.1%.
For the molecule `CCNC(=O)O[C@H]1CN[C@H](C#Cc2cc3ncnc(Nc4ccc(OCc5cccc(F)c5)c(Cl)c4)c3s2)C1`, the inhibition in assay [1] is 3.06%; in [2] it was 3.01%; in [3], 1.6%; in assay [4], 2.47%; in [5], 1.74%; in assay [6] it was 3.06%. Moreover, the inhibition was 3.99% in assay [7]; -3.3% in [8]; 10.4% in [9]; 1.24% in assay [10]; 9.61% in assay [11]; 0.34% in assay [12]. The inhibition in assay [13] amounted to 8.23%; in [14] it was 1.85%; in [15], 12%; in [16] it was 3.53%; in assay [17], 9.99%; in assay [18], 0.18%. Also, the inhibition in [19] was 2.21%; in assay [20] it was 4.18%.
For `COc1cc(/C=N/Nc2ncnc3[nH]ncc23)ccc1O`, the inhibition in [1] was determined as 3.15%; in assay [2], 3.49%; in [3], 10.7%; in assay [4], 2.95%; in assay [5], 11.2%; in assay [6], 5.2%. The inhibition in assay [7] was 24.9%; in assay [8] it was -2.44%; in [9] it was 13.4%; in [10] it was 6.3%; in assay [11], 55.1%; in assay [12], 9.45%. Besides, the inhibition in assay [13] was determined as 42.1%; in assay [14], 6.8%; in assay [15] it was 66%; in [16], 5.88%; in assay [17], 19.5%; in assay [18] it was 1.7%. Moreover, the inhibition stood at 9.66% in assay [19] and 7.81% in assay [20].
With `CCCN(CCS(C)(=O)=O)Cc1ccc(-c2ccc3ncnc(Nc4ccc(OCc5cccc(F)c5)c(Cl)c4)c3c2)o1`, the inhibition was 0.23% in [1]; 0.15% in assay [2]; 1.45% in assay [3]; 2.2% in [4]; 2.15% in [5]; 2.27% in assay [6]. For the same molecule, the inhibition in [7] is 2.93%; in [8] it was -3.81%; in assay [9], 5.96%; in assay [10], 1.47%; in [11] it was 11.8%; in assay [12], 3.11%. Also, the inhibition is 8.39% in assay [13]; 1.17% in [14]; 5.04% in [15]; 2.22% in assay [16]; 5.54% in [17]; 0.84% in [18]. The inhibition in assay [19] was determined as 2.9%; in assay [20], 1.66%.
As to `Fc1ccc(-c2nn3ncccc3c2-c2ccnc(Nc3ccc4c(c3)OCCO4)n2)cc1`, the inhibition in assay [1] is 16.7%; in [2], 4.94%; in [3] it was 12.8%; in assay [4] it was 3.72%; in assay [5] it was 8.83%; in assay [6] it was 10.8%. In addition, the inhibition is 38% in [7]; -8.76% in [8]; 19.2% in assay [9]; 2.98% in assay [10]; 33.7% in assay [11]; 4.26% in assay [12]. Besides, the inhibition in assay [13] was 12.2%; in [14] it was 1.04%; in [15] it was 22.9%; in assay [16], 10.8%; in assay [17] it was 41.8%; in assay [18] it was 1.14%. Also, the figures for the inhibition in assay [19] and in assay [20] were 12.1% and 20.1%, respectively.
Consider `CNC(=O)c1cc(-c2ccc(F)cc2)cc(-c2ccc(S(=O)(=O)N3CCCC3)cc2)c1N`, for which the inhibition in assay [1] amounted to 2.94%; in assay [2], 2.22%; in [3] it was 2.48%; in assay [4] it was 2.53%; in assay [5], 2.33%; in assay [6], 2.21%. Further, the inhibition is 2.22% in assay [7]; -3.89% in [8]; 3.8% in assay [9]; 0.79% in assay [10]; 0.86% in assay [11]; 2.91% in assay [12]. The inhibition is 3.09% in assay [13]; -0.67% in assay [14]; 1.97% in [15]; 2.49% in [16]; 4.92% in [17]; 1% in assay [18]. Besides, the inhibition turned out to be 0.67% in [19] and 3.33% in assay [20].
